# Screens as filed in PubChem.
# The sample as a whole holds a higher share of hits than the screen did.
# TTR transcr act: increases transthyretin transcription; 1.3% of 92,000 active; activation, % at 16.7 µM; SH-SY5Y TTR promoter Gaussia luciferase, luminescence; 100% = recombinant luciferase protein wells;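 active = activation above the mean of all tested compounds plus 3 SD, cut at about 9.5% in these data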;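 note: cells exposed to compounds for one day before reading; 0% = median of all test compound wells on the plate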
# HuH7 TTR inh: HuH7 TTR transcription inhibition, counter-screen. AID 1117279. inhibition, % at 16.7 µM. shares compounds with TTR transcr act. 4% of 1,100 active. HuH7 TTR promoter-Gaussia luciferase reporter, luminescence;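 active = average inhibition above the solvent-only control wells' mean plus 3 SD, cut at about 15% in these data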;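 note: 0% = cells with DMSO only and 100% = cells with inhibitor control FD; inhibitors lower well luminescence so higher value means more inhibition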
# TTR up confirm: confirmation of human transthyretin transcription activators; 1,100 tested, under 10 active; SHSY5Y TTR promoter Gaussia luciferase, luminescence; 100% = purified Lucia enzyme wells, no cells; activation, % at 16.7 µM; AID 1117280; shares compounds with TTR transcr act;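 active = mean activation above a set limit taken from the earlier primary screen, cut at about 11% in these data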;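 note: 0% = DMSO-treated cells and 100% = recombinant Lucia luciferase without cells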
# The depositor's hits bear a star; ! = not confirmed by another sample.
SMILES,TTR transcr act,others
O=C(Nc1ccc(Cl)cc1)OC[C@@H]1CSCCS(=O)(=O)N1,-1,
CCC[C@H]1[C@@H](NC(=O)c2cccc(C(F)(F)F)c2)CC[C@@]23CCCN2C(=O)CCC[C@@H]13,3,
COc1ccc(CNC(=O)COC(=O)[C@H](Cc2ccccc2)NC(=O)c2cccs2)cc1,1,
CCC1(C)Cc2sc3c(=O)[nH]c(=S)[nH]c3c2CO1 (stereo not given),18*,HuH7 TTR inh=-10;TTR up confirm=0
O=C(/C=C/[C@H]1O[C@@H](n2cnc3c(NC(=O)c4ccccc4)ncnc32)[C@H](O)[C@@H]1O)NCCc1ccc(F)cc1,21*,HuH7 TTR inh=-22;TTR up confirm=0
Nc1nc(Nc2ccccc2)sc1C(=O)c1ccccc1,-3,
O=C(NC(=S)N1CCN(c2ccc(F)cc2)CC1)c1ccccc1,-1,
C/C=C\C=C/C(=O)Nc1cccc(C2=NOC3(C2)C[C@@H](C(N)=O)N(C(=O)C2(C)CC2)C3)c1 (stereo not given in full),11*,
CC(C)Cn1c(-c2ccccc2)nc(=S)c2c1CCCC2,0,
O=C1NC(=O)N(C2CCCCC2)CC1Br (stereo not given),25*,HuH7 TTR inh=-4;TTR up confirm=-1
CC(C)(C)c1ccc(C(=O)Nc2ccc(C(=O)N3CCOCC3)cc2)cc1,0,
O=C(OCc1cn(Cc2ccc(Cl)cc2)nn1)N1CCCC1,5,
C[C@H]1[C@@H](OC(=O)NCc2ccc(Cl)c(Cl)c2)CC[C@@]23CCCN2C(=O)CCC[C@@H]13,-1,
COc1cccc(N2C(=O)C3NN=C(C(=O)CN4C(=O)c5ccccc5C4=O)C3C2=O)c1 (stereo not given),18*,HuH7 TTR inh=-5;TTR up confirm=0
CC1(C)Oc2ccc3ccc(=O)oc3c2-c2cnoc21,-1,
C#CCNC(=O)C[C@H]1C[C@@]2(C(=O)OC)C(=C[C@H](C(C)C)O[C@@H]2C2CC2)N(CCCCCCCC)C1=O,0,
C[n+]1cc(C(O)(c2ccccc2)c2ccccc2)n2ccccc21,0,
CC1=C(C(=O)Nc2cccc(C(=O)NC(C)c3ccccc3)c2)SCCO1 (stereo not given),11*,HuH7 TTR inh=-11;TTR up confirm=-1
COc1cc(/C=C/C(=O)OCC(=O)NCCC2=CCCCC2)cc(OC)c1OC,10*,HuH7 TTR inh=-14;TTR up confirm=0
Cc1cccc(C)c1C(O)c1ncc(-c2cccc(C(F)(F)F)c2)[nH]1 (stereo not given),1,
CCOC(=O)C1CCN(C(=O)C(CC)c2ccccc2)CC1 (stereo not given),-1,
COc1ccc(Sc2nnc(-c3ccccc3)cc2C#N)cc1,10*,HuH7 TTR inh=2;TTR up confirm=-1
NC(=O)CC(NC(=O)Cc1ccc(Br)cc1)c1ccc(NC2CCCCCC2)c([N+](=O)[O-])c1 (stereo not given),10*,HuH7 TTR inh=-8;TTR up confirm=0
C#CCOCCOCCOCCNc1nc(N2CCN(C(=O)[C@H]([C@@H](C)CC)n3cc(CCCCN)nn3)CC2)nc(N2CCN(C(=O)[C@H](Cc3ccc(O)cc3)n3cc(CCO)nn3)CC2)n1,1,
Cc1ccsc1-c1nc(C(N)=O)c2[nH]c(=O)n(-c3ccc(Cl)cc3)c2n1,2,
SMILES,TTR transcr act,others
CCN(C[C@H]1N[C@@](Cc2ccccc2)(C(=O)OC)[C@H]2C(=O)N(Cc3ccccc3)C(=O)[C@@H]12)C(C)=O,12*,HuH7 TTR inh=-12;TTR up confirm=1
Cn1c(CNC(=O)c2cccs2)n[nH]c1=S,0,
Cc1cc(NC(=O)CSCC(=O)N(C)Cc2ccc(F)cc2)no1,13*,HuH7 TTR inh=-11;TTR up confirm=-1
COc1ccc(/C=N\NC(=O)CCc2c(C)n[nH]c2C)c(OC)c1OC,-1,
Fc1ccc(Oc2ncccn2)c(F)c1,-2,
O=C(NNC(=O)c1cc(-c2ccc(Br)cc2)nc2ccccc12)c1csc(N2CCOCC2)n1,-4,
COc1cc(O)c(CCC(=O)c2ccc(OC)c(OC)c2)c(OC)c1,3,
O=C(OCc1cn(Cc2ccccc2)nn1)N1CCCC1,3,
CCc1ccc(N(CC(=O)N2CCOCC2)S(C)(=O)=O)cc1,1,
O=C(Oc1coc(CSc2ncccn2)cc1=O)c1ccc([N+](=O)[O-])cc1,5,
Cc1ccc(C(=O)c2ccccc2C(=O)OCC(=O)Nc2cccc([N+](=O)[O-])c2)cc1,-2,
CC(=O)N1c2ccccc2NC2=C(C(=O)CCC2)C1c1cccnc1 (stereo not given),-1,
CCOC(=O)Cn1c(=O)oc2cc(S(=O)(=O)NC(C)(C)CC)ccc21,0,
C=CCN(C)C(C#Cc1ccccc1)c1ccccc1C(F)(F)F (stereo not given),0,
O=c1ccc(=O)n(-c2ccccc2)[nH]1,1,
COc1cc2c(cc1NC(=O)C(C)OC(=O)c1ccc(S(=O)(=O)Nc3ccccc3Cl)cc1)oc1ccccc12 (stereo not given),-1,
O=C1C(=O)N(Cc2ccc(-c3ccc(F)nc3)cc2)c2ccc(OC(F)(F)F)cc21,0,
Cc1ccc(N(CC(=O)NCC2CCCO2)C(=O)CCC(=O)Nc2nccs2)cc1C (stereo not given),0,
Cc1ccc(N(CC(=O)NC(C)C)C(=O)CCC(=O)Nc2nccs2)cc1,2,
COCCCNC(=O)C[C@H]1C[C@@]2(C(=O)OC)C(=C[C@H](C(C)C)O[C@@H]2C2CC2)N(Cc2ccc(Cl)cc2Cl)C1=O,-1,
CNC(=S)NNC(=O)c1sc(-c2cc(C)on2)nc1C,14*,HuH7 TTR inh=-7;TTR up confirm=-1
CCOC(=O)C1CCCN(Cc2cc(OC)c(O)c(OC)c2)C1 (stereo not given),25*,HuH7 TTR inh=-11;TTR up confirm=0
CC1(c2nnnn2Cc2ccccc2)CCCC(=O)N1Cc1cccs1 (stereo not given),0,
O=C(NCc1ccc(Cl)cc1)c1csc(-c2cccnc2)n1,1,
O=C(NCc1ccco1)O[C@H]1CC[C@@]23CCCN2C(=O)CCC[C@H]3C1,1,
SMILES,TTR transcr act,others
COC(=O)C(CN)CN1C(=O)c2ccccc2C1=O (stereo not given),0,
CCCC1CCC2(CCCN2CCOC(=S)Nc2ccccc2)CC1 (stereo not given),-3,
CCOC(=O)C1C(=O)CC(C)(O)C(C(=O)OCC)C1c1ccc(Br)cc1 (stereo not given),-1,
CCCC1CCC2(CC1)CCC2OC(=S)NCCc1ccc(Cl)cc1 (stereo not given),-2,
O=C(OCC#CCSc1nnc(-c2ccccc2)o1)c1ccc(F)cc1,-1,
CN(C)[C@@H]1CCN(c2ccc3c(c2)O[C@H]2CCN(C2)S3(=O)=O)C1,0,
Cc1ccc(-c2c(NC(=O)Nc3ccc(F)cc3)nc3ncccn23)cc1,-2,
COc1ccc2c(c1)[C@@]1(NCCc3c1[nH]c1ccc(OC)cc31)C(=O)N2,1,
CCc1cc(=O)oc2c(C)c(OCC(=O)NCCCN3CCOCC3)ccc12,6,
O=C(O)CNC(=O)C1(N2C(=O)c3ccccc3C2=O)CCCC1,0,
S=c1[nH]nc(COc2ccccc2)n1/N=C/C=C/c1ccco1,3,
COc1ccc(OCC(O)CNC(=O)Nc2cccc3ccccc23)cc1 (stereo not given),-2,
O=C(COC(=O)c1ccccn1)Nc1cccc(Cl)c1Cl,2,
C[C@H]1[C@H](NC(=O)c2cccc(Cl)c2)CC[C@@]23CCCN2C(=O)CCC[C@@H]13,7,
C/C=C/C=C\C(=O)Nc1cccc(C2=NOC3(C2)C[C@@H](C(N)=O)N(C(=O)/C(C)=C/C)C3)c1 (stereo not given in full),-1,
COc1ccc(S[C@]2(C(=O)N3CCOCC3)CC(=O)N(c3ccsc3)[C@@H]2c2ccc(OC)cc2)cc1,-1,
C[C@H]1[C@H](N(C)C)CC[C@@]23CCCN2C(=O)CCC[C@@H]13,3,
Cc1ccccc1-c1cc2c(c3c1ccn3C)C1CCC2C1 (stereo not given),10*,HuH7 TTR inh=-6;TTR up confirm=1
COc1ccc2c(c1)/C(=N/OC(=O)c1cccs1)CCC2,0,
O=C(CCl)NNC(=O)c1c(O)c2ccccc2[nH]c1=O,-2,
C[C@H]1CN([C@@H](C)CO)S(=O)(=O)c2ccc(Br)cc2O[C@H]1CN(C)Cc1ccccc1,1,
